Over roughly 33,000 sequences, “E-score (-0.5 to 0.5)” has its median near -0.012; the highest 2% begin near 0.29. The full list was thinned out, with the highest values kept by preference.
What follows are sequences tested against T1, Ybr033w (UniProt P38073) (assay: PBM E-score (8-mer binding enrichment) (E-score (-0.5 to 0.5)); higher = stronger / more preferred TF binding). Conditions: protein concentration: 200 nM; construct: GST-full length.
T1 sequence: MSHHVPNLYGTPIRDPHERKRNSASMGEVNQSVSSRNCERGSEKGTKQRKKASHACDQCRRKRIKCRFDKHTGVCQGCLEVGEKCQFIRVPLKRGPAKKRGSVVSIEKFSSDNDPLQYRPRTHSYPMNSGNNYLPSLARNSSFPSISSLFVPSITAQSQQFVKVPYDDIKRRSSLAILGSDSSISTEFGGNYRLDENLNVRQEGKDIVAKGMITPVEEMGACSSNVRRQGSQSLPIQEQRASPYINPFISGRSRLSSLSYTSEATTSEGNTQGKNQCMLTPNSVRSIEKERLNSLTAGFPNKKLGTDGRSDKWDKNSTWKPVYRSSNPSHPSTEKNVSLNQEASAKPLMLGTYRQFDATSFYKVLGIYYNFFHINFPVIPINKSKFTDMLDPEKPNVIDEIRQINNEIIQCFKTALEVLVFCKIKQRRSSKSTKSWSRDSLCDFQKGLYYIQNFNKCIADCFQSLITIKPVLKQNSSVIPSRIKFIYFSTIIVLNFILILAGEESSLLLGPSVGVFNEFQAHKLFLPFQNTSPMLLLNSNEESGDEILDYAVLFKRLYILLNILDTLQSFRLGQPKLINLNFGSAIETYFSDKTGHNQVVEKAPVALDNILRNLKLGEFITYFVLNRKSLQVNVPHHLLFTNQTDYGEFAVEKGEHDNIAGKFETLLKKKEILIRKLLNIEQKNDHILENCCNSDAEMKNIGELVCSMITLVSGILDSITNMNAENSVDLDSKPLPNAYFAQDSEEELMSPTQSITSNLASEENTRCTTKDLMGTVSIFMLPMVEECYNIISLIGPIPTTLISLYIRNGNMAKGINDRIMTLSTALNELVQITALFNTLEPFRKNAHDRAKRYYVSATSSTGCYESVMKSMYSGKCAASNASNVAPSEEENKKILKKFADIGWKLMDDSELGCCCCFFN
Method: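 Universal 'all 10-mer' protein binding microarrays (Agilent AMADID 015681) probed with GST-tagged S. cerevisiae TFs (full-length or DBD) made by in vitro transcription/translation (PURExpress), about 100-200 nM. Bound TF was detected with fluorescent anti-GST. Each ungapped 8-mer (which stands for itself and its reverse complement) is scored by the PBM enrichment score (E-score), a modified Wilcoxon-Mann-Whitney statistic from -0.5 to +0.5, computed with the Universal PBM Analysis Suite. Scale: above 0.35 generally sequence-specific binding.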

Sequence | PBM E-score
GTACCACA | 0.121
GACACTAC | -0.0871
AGGACGGC | -0.235
GCGCGAGC | -0.21
AATATAAT | 0.236
ATAAAGTG | 0.244
AGCTGGCC | -0.179
GAACTTCA | 0.0447
CATACCCG | -0.165
AGGAATAG | 0.134
GGACAGAC | -0.174
CAATGATA | 0.126
CTATCCAG | 0.062
GTTAATCA | 0.277
AACCTGGT | 0.0823
TGAATTAA | 0.226
AGTCCAAC | -0.12
ATCATTAG | 0.16
CGGAAGAC | 0.00735
TATTTACA | 0.21
AGATCAAA | 0.111
ATTTTTAG | 0.179
ATAATTCC | 0.348
CATGGAAG | 0.204
GAATTTTA | 0.295

Sequence | PBM E-score
AATTATAA | 0.253
ATCCGGAA | 0.403
CATGTAAG | -0.0133
AATACTCT | 0.298
ACAATATG | 0.199
CAACGATA | 0.187
AGGATGCA | -0.0489
CTCTATTA | 0.152
GGGGGTAC | -0.254
ACTGGAAC | 0.072
AGCGGCAT | 0.0383
GCAATATA | 0.123
AACTTATG | 0.223
CATATGCA | 0.0648
CACTCTTA | 0.0582
ATAGCTAT | 0.13
CACCGACG | -0.0189
ATTATTTG | 0.335
CTTGTAGA | -0.145
CCAGATTC | -0.16
ACTTATGA | 0.171
ATATTACA | 0.256
CTTTGTTC | 0.111
AGTCGACT | 0.204
ACGGGCAT | -0.108

Sequence | PBM E-score
AGAGTAGG | 0.0322
GTGGAAAC | -0.0663
GGGCTGAA | 0.0197
TATTTCAA | 0.338
TACAATCA | 0.171
ATGGAAAA | 0.32
AATCAATA | 0.334
CTATATTC | 0.215
GATTGCAA | 0.171
GACGGAAA | 0.227
ATCTTCCC | 0.121
GGGTGAAA | 0.0993
ACCATCTC | -0.0025
CCGCTAAA | -0.117
ACTTTTAG | 0.0501
CACGGTTC | -0.265
CGTGACAC | -0.127
AAAATCAT | 0.31
AAATTTAT | 0.228
CTGCACAG | -0.0409
AATGATGT | 0.17
CCCTGCCC | -0.376
CTTACTAA | 0.143
AGGAATAA | 0.364
CGCCCCCC | -0.434

Sequence | PBM E-score
CAATTATA | 0.28
ATTACTCA | 0.296
GGCCTAAC | -0.013
AGGAGACT | -0.0682
AAAGGAAT | 0.0153
ATATCTTG | 0.288
ATATTGAG | 0.259
GCGATTTA | 0.0771
CTACATAA | 0.0125
TCTCAAAA | 0.143
AATATTTC | 0.34
AATAGTTG | 0.207
AAAGTCGG | -0.122
ATATTTGC | 0.222
CCTTGTTC | -0.124
ACAATTAA | 0.302
CCTGCAAC | -0.034
ACAAAGTA | 0.3
AGGCGAGC | -0.174
CCTTAGCG | -0.178
GTATATTA | 0.257
CAATTATC | 0.365
AGGAACAT | 0.399
TAAAATTA | 0.288
AAATTGTT | 0.317

Sequence | PBM E-score
TACGAGTA | 0.297
CTAAAGAA | 0.0669
CCGGATAG | 0.0368
AAAAAAGT | 0.353
ATTAGTTG | 0.265
CGATTGGC | -0.0233
AACCTCGG | 0.0447
CGAATAAC | 0.07
AAGATAAC | 0.0702
GGGGGAAA | -0.124
AAAATGGA | 0.197
ATTTGTTC | 0.44
AGCTTACT | 0.0872
ACTAATAG | 0.2
AACACTCA | 0.13
ACGAATAT | 0.295
ACTGCAGC | -0.136
AGCTAGAG | -0.0778
CAATATAA | 0.284
AAAATACT | 0.301
GCGGATTA | 0.285
ATAGTAAT | 0.346
AATTTACG | 0.232
ATATATAA | 0.332
ACGGAATG | -0.153

Sequence | PBM E-score
ACATGTTG | 0.244
ACTCCCCT | -0.002
AACAGATA | 0.096
ACTACTAT | 0.328
GCGGAAAC | -0.191
GACTTAAA | 0.0498
AAGAAAAA | 0.258
CAATATAG | 0.115
GACTAGTA | 0.0157
GGATTATA | 0.244
GGATCTAA | -0.0711
TCGGAACA | 0.387
GGATAAAC | 0.456
AGTTTTTA | 0.181
CAGGAACA | 0.401
AAAAGTTT | 0.266
AGCATTCC | -0.043
AAATATCG | 0.247
CCCCCCCC | -0.45
AATAAAAA | 0.252
AAATGTTG | -0.0479
ATTGAAAA | 0.289
GAAAAATA | 0.397
GATTGTTA | 0.0997
AAGCCATA | 0.0179

Sequence | PBM E-score
AAAATTCG | 0.279
ACGAAAAT | 0.259
ATTTATCG | 0.0834
CTTAAAGA | -0.102
CCACAGGC | -0.336
CAATGAGG | -0.14
CAATAGTA | 0.168
CTGGATAA | 0.316
ATAAGGAT | 0.297
CCCCACAA | -0.229
ATAATACC | 0.187
TCGTCCAA | 0.0311
CATAGTTC | -0.0864
ATAAACAA | 0.326
GATATTGA | 0.177
CATTCTGG | -0.15
CTATCTGC | -0.0829
AACAAGTC | 0.0761
GAATTACC | 0.139
CACCTAGC | -0.236
AAAGCTCT | -0.262
ATTCGGAA | 0.269

Reference: the supplement of paper PMC3334620
